A selection: hits, their analogues and other compounds. The true share with any hit is near 19%.
SW480 rerep: A quantitative high throughput screen for small molecules that induce DNA re-replication in SW480 colon adenocarcinoma cells; SW480 DNA re-replication, Hoechst DNA content imaging, 48 h; actives 1.8% (n = 340,000); Potency, µM (doses to about 46.1 µM), for inactives: at the highest dose re-replication activation, actives largely listed as activators; note: potency is the fitted concentration of half-maximal effect; % of control where 0% means no effect; nearly all actives have a fitted effect of over 55% in size
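250 cells/well; 23 nL cpd via pin tool; 48 hr, 37 C, 5% CO2; Hoechst 40 min; imager read of total nuclear intensity, ex 405/em 500-530 nm.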
DT40 TDP1 CPT: qHTS for Inhibitors of human tyrosyl-DNA phosphodiesterase 1 (TDP1): qHTS in cells in presence of CPT; chicken DT40 Tdp1-/-;hTDP1 cells + 20 nM CPT, ATP luminescence, 48 h; Potency, µM (top dose mostly 46.2 µM), for inactives: top-dose activity change, negative = growth inhibition, hits mostly inhibitors; actives 12% (n = 420,000); AID 686979, 2013; note: potency is the fitted concentration of half-maximal effect; % is set by controls: 0 for no effect and ±100 for the full control effect; nearly all actives have a fitted effect of over 55% in size
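Chicken DT40 Tdp1-/- cells complemented with human TDP1, 400 cells/well, exposed to compounds plus 20 nM camptothecin for at least 48 h at 37 C; viability read as ATP content by CellTiter-Glo luminescence.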
MCF10A rereplic: A quantitative high throughput screen for small molecules that induce DNA re-replication in MCF 10a normal breast cells; MCF 10A DNA re-replication, Hoechst nuclear intensity, 48 h; Potency, µM (highest dose often 46.1 µM), inactives show at the highest dose activity, positive = re-replication, actives largely listed as activators; actives 2.9% (n = 350,000); AID 624296, 2012; note: potency is the fitted concentration of half-maximal effect; % of control where 0% means no effect; nearly all actives have a fitted effect of over 50% in size
TDP1 cell noCPT: qHTS for Inhibitors of human tyrosyl-DNA phosphodiesterase 1 (TDP1): qHTS in cells in absence of CPT; Potency, µM (titrated, usually from 46.2 µM), for inactives: at the highest dose activity change, negative = growth inhibition, hits mostly inhibitors; DT40 Tdp1-/- hTDP1 cells, no CPT, ATP luminescence, 48 h; actives 15% (n = 420,000); note: potency is the fitted concentration of half-maximal effect; % is set by controls: 0 for no effect and ±100 for the full control effect; nearly all actives have a fitted effect of over 55% in size
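Stably hTDP1-transfected Tdp1-null chicken DT40 cells were treated with library compounds minus camptothecin and grown for at least 48 hr at 37 °C, after which cellular ATP was quantified by luminescence.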
IL-1B inflam inh: qHTS for Inhibitors of Inflammasome Signaling: IL-1-beta AlphaLISA Primary Screen; THP-1 LPS/ATP IL-1B secretion, AlphaLISA, 16 h; stronger effect = lower value; activity change, % at 57.5 µM; actives 4.7% (n = 360,000); in the data active = activity change below about -50%; inconclusive = mostly about -30% to -49%; note: % is set by controls: 0 for no effect and ±100 for the full control effect
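Secreted IL-1B measured by AlphaLISA bead assay after 16 h compound exposure of THP-1 cells; compounds (final up to 57.5 uM) added 1 h before LPS (250 ng/mL) and ATP (1.25 mM) stimulation; lower signal means less secretion.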
BCR signal inh: qHTS Assay to Find Inhibitors of Chronic Active B-Cell Receptor Signaling. ABC-DLBCL IkBa-CBG/CBR reporter, luminescence ratio, 4 h. Potency, µM (doses to about 46.1 µM), without a hit: at the highest dose activity change, negative = inhibition, most hits filed as inhibitors. actives 0.05% (n = 340,000). AID 493014, 2011; active = well fitted inhibition curve with a large enough effect in the signal ratio, with a control signal flat, not every such curve was filed as active; inconclusive = small, poorly fitted or top-dose-only effect, or effect the other way, or a change in a side signal; the % refers to the signal ratio;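 note: potency is the fitted concentration of half-maximal effect; plate controls were basal doxycycline-induced cells for no effect and cells given 10 µM MG132 for full effect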
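Compounds up to 46 uM were incubated four hours with TMD8 cells whose green CBG68 luciferase is fused to IkappaBalpha; red CBR luminescence normalised the signal, and concentration-effect curves were fitted to fusion, red and ratio data.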
Active calls of the source: *; ? = inconclusive; nt = no result shown; [ ] = another dose, or the depositor's remark. Unless noted, calls come from the whole dose curve; as a rule, active = well fitted curve in the direction sought with a large enough effect; inconclusive = small, poorly fitted or top-dose-only effect, or another doubt; inactive = no such curve, though single readings can be large; an effect the other way counts as inactive or inconclusive.

SMILES	SW480 rerep	DT40 TDP1 CPT	MCF10A rereplic	TDP1 cell noCPT	IL-1B inflam inh	BCR signal inh
CC1(C(=O)NS(=O)(=O)C2CC2)CCCN(C(=O)c2cccs2)C1 (centres undefined)	nt	5.17µM*	nt	6.51µM*	37.0	nt
O=C(O)[C@H]1CN(C/C=C/P(=O)(O)O)CCN1	-2.6%	6.8%	-0.3%	1.3%	nt	nt
c1ccc2oc(-c3[nH]ncc3CN3CCC(N4CCSCC4)CC3)cc2c1	-6.3%	-33.9%	23.1µM*	-5.9%	nt	?
Cc1ccc(N(CC(=O)N2CCCCCC2)S(C)(=O)=O)cc1	nt	3.5%	nt	7.3%	-6.7	nt
NC1=NC(=O)/C(=C/c2cc(Br)c(O)c(Br)c2)S1	-2.8%	3.0%	14.2%	-0.4%	-5.3	?
O=C(c1cccc(S(=O)(=O)Nc2ccc(Br)cc2)c1)N1CCCC1	-6.1%	-23.5%	28.2%	-1.6%	19.0	12.6%
O=C1CCCC2=C1C1O[C@](CCCCN3C(=O)c4ccccc4C3=O)(Cc3ccccc31)O2	nt	nt	nt	nt	nt	-5.7%[9.22 µM]
Cn1c(=O)[nH]c(=O)c2c1nc(N1CCC(Cc3ccccc3)CC1)n2Cc1ccccc1	-6.0%	?	5.5%	?	-11.7	10.4%
O=C(CN1CCN(S(=O)(=O)c2ccc(F)c(Cl)c2)CC1)N1CCc2ccccc21	-5.0%	?	-3.1%	?	13.2	-1.1%
O=c1cnc2cncnc2n1Cc1ccc(F)cc1	nt	4.11µM*	nt	4.11µM*	nt	nt
O=C(NCc1ccco1)c1cc(-c2ccccc2)c(N2CCOCC2)s1	3.9%	-1.1%	27.5%	-11.0%	-14.2	11.0%
O=C(NNC(=O)c1ccc(-c2ccc([N+](=O)[O-])cc2)o1)c1ccncc1	-8.0%	-25.1%	-6.2%	6.2%	-28.8	?
O=C(CCCCCn1c(=S)[nH]c2ccc(N3CCOCC3)cc2c1=O)NC1CCN(Cc2ccccc2)CC1	18.3%	16.4µM*	?	23.1µM*	-19.2	?
CCN(C(=O)CSc1ncc2c(n1)-c1cc(Cl)ccc1N(Cc1ccccc1)S2(=O)=O)c1cccc(C)c1	nt	?	nt	16.4µM*	nt	nt
CCN(CC)c1ccc(/C=N/NC(=O)c2cccc(S(=O)(=O)N3CCOCC3)c2)c(O)c1	?	4.11µM*	14.6µM*	5.8µM*	200.0	-0.9%
O=C(C=Cc1ccco1)c1cc(Cl)ccc1O	16.5%	?	-2.5%	?	-90.7*	nt
CCO[C@H]1OC(C(=O)N2CCN(Cc3ccc4c(c3)OCO4)CC2)=C[C@@H](C(C)(C)C)[C@@H]1CCCO	-24.5%	?	?	?	?	12.5%
CCCC1=C/C(=C/c2ccc(-c3ccccc3OC)o2)C(=O)O1	23.1µM*	-10.7%	10.3µM*	?	4.6	0.9%
CCSS(=O)(=O)c1cccc2cccnc12	?	14.6µM*	?	?	nt	?
CCOc1cccc(C(=O)Nc2ccccc2N2CCN(C(=O)C(C)C)CC2)c1	?	?	17.7%	?	-53.1*	10.3%
C(#CC12CC3CC(CC(C3)C1)C2)CN1CCOCC1	-2.1%	-10.1%	-35.8%[9.22 µM]	4.3%	3.9	-23.1%
CC(=O)SC1CC2=CC(=O)CC[C@@]2(C)C2CC[C@@]3(C)[C@@H](CC[C@@]34CCC(=O)O4)C12 (some centres undefined)	nt	13µM*	nt	16.4µM*	nt	nt
COc1ccc(OC)c(C(=O)CSc2ncc3c(n2)-c2ccccc2N(Cc2ccccc2C)S3(=O)=O)c1	nt	18.4µM*	nt	?	nt	nt
O=C(Cc1ccc(F)cc1)N[C@@H]1c2ccccc2CC[C@@H]1OCc1ccccc1	33.8%	-19.0%	-0.5%	-7.8%	35.0	-1.0%
CC1(O)C(c2ccccc2)=Nc2ccccc21 (centres undefined)	nt	?	nt	?	29.8	nt
SMILES	SW480 rerep	DT40 TDP1 CPT	MCF10A rereplic	TDP1 cell noCPT	IL-1B inflam inh	BCR signal inh
CCOC(=O)C1C(C)=C(Nc2ccc(OC)cc2)C(=O)N1c1ccc(OC)cc1 (centres undefined)	3.7%	-2.6%	0.5%	-1.3%	16.7	-2.0%
Cc1ccc(N2C3=C(C(=O)CC(C)(C)C3)C(c3cn(C)nc3C)C3=C2CC(C)(C)CC3=O)cc1	?	14.6µM*	?	13µM*	-25.4	nt
O=C(CN1C(=O)c2cccc3cccc1c23)N1CCN(c2ccccc2)CC1	?	-18.3%	23.1µM*	-11.0%	5.4	?
Cc1ccc2nc(SCc3nc4c(cnn4-c4ccccc4)c(=O)[nH]3)[nH]c2c1	-2.3%	20.6µM*	?	16.4µM*	52.6	2.0%
CCNC(=O)C1(C)CCCN(C(=O)c2ccc3c(c2)C(C)(C)CCC3(C)C)C1 (centres undefined)	nt	5.8µM*	nt	6.51µM*	41.2	nt
Cn1cc(C(=O)c2ccccc2)cc1-c1nc2ccccc2n1C	0.9%	?	24.0%	18.4µM*	-19.7	?
Cc1ccc(N2C(=O)CC(Sc3cccs3)C2=O)cc1 (centres undefined)	-3.2%	16.4µM*	-1.3%	5.8µM*	-14.5	-6.9%
O=C(C=Cc1cccs1)c1ccc(Cl)s1	?	-4.8%	?	?	-16.2	nt
O=C1CC[C@H](C(=O)N[C@@H]2C[C@H]2c2ccccc2)N1	-4.8%	nt	-1.1%	nt	nt	nt
Cc1cc(C)c2ccccc2n1	nt	-2.3%	nt	1.5%	nt	nt
COc1ccccc1N1CCN(C(=O)Cn2cnc3onc(-c4ccc(F)cc4)c3c2=O)CC1	nt	?	nt	23.1µM*	nt	nt
CC(C)NC(=O)COc1coc(CN2CCN(c3ccccc3)CC2)cc1=O	-7.6%	10.3%	0.0%	2.6%	16.4	-6.7%
O=C(CSc1ncc2c(n1)-c1ccc(Cl)cc1N(Cc1ccccc1)S2(=O)=O)Nc1ccc(F)c(F)c1	nt	23.1µM*	nt	18.4µM*	nt	nt
O=c1c2ccccc2c(C=Nc2ccc(Cl)cn2)c(O)n1-c1cc(Cl)ccc1N1CCOCC1	-1.8%	?	16.3%	1.46µM*	-8.2	1.0%
OCC1OC(n2cnc3c(=S)nc[nH]c32)CC1O (centres undefined)	4.1%	1.3%	?	-10.0%	14.7	nt
COc1ccc(OCCn2c(C)nc3cc(C)c(C)cc32)cc1	nt	14.6µM*	nt	20.6µM*	nt	nt

Assay outcomes (PubChem BioAssay)
